We go through 18 compounds from PubChem BioAssay (NCATS).

Active and inactive are the calls of the source. Calls come from the whole dose curve; as a rule, active = well fitted curve in the direction sought with a large enough effect; inconclusive = small, poorly fitted or top-dose-only effect, or another doubt; inactive = no such curve, though single readings can be large or run the other way.

Sequence of Alpha-galactosidase (Coffea arabica) (Q42656 whole entry, looked up): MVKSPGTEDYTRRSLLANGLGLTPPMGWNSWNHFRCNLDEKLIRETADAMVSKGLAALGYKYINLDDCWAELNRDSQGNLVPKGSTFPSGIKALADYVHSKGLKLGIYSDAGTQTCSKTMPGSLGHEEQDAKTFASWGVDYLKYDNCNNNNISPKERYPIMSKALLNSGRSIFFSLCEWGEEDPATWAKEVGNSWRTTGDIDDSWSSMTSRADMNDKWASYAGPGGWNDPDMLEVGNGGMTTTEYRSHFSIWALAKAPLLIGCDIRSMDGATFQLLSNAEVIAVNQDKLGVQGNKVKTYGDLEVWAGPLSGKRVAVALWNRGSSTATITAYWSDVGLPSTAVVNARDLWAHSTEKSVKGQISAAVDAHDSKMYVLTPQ

The test addresses Alpha-galactosidase (Coffea arabica) (UniProt Q42656). As to the kind of experiment: Counterscreen for Glucocerebrosidase Inhibitors: qHTS Assay for Coffee Bean alpha-Galactosidase at pH 4.5 (AID 957).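 Note: plate controls were enzyme alone for no effect and no enzyme for full effect.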 The conditions noted are these: purified coffee bean alpha-galactosidase, fluorogenic substrate; series mostly up to 76.9 µM; activity change, negative = inhibition: at the top concentration. In outline: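 Enzyme is added first (2 nM final), then compounds titrated from 0.7 nM to 77 uM, then 80 uM 4-methylumbelliferyl alpha-D-galactopyranoside; after 20 min at room temperature a pH 10 NaOH/glycine stop precedes fluorescence reading at 365/440 nm.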
(In general: Counterscreens check selectivity or assay interference.)
Turning to `Clc1ccccc1C(c1ccccc1)(c1ccccc1)n1ccnc1`, the “activity change, negative = inhibition” value was -13.5% (inactive).
To `O=C1NCN(c2ccccc2)C12CCN(CCCC(c1ccc(F)cc1)c1ccc(F)cc1)CC2` belongs -10% (inactive); to `CC(C)(C)c1ccc(C(O)CCCN2CCC(C(O)(c3ccccc3)c3ccccc3)CC2)cc1` (stereo not drawn), -3.83% (inactive); to `CCCC(C(=O)OCCN(CC)CC)(c1ccccc1)c1ccccc1`, -5.24% (inactive).
As to `CCCCNc1cc(C(=O)O)cc(S(N)(=O)=O)c1Oc1ccccc1`, the “activity change, negative = inhibition” value is -2.1% (inactive).
To `N[C@@H](Cc1c[nH]c2ccc(O)cc12)C(=O)O` belongs -0.761% (inactive).
As to `O=C(CCCN1CCC(O)(c2cccc(C(F)(F)F)c2)CC1)c1ccc(F)cc1`, the “activity change, negative = inhibition” value was -1.42% (inactive).
For `C[C@]12CCC(=O)C=C1CC[C@@H]1[C@@H]2[C@@H](O)C[C@@]2(C)[C@H]1CC[C@]2(O)C(=O)CO`, the “activity change, negative = inhibition” value is 1.07% (inactive).
To `O=C1N(c2ccccc2)c2ccccc2C1(Cc1ccncc1)Cc1ccncc1` belongs -3.24% (inactive).
To `O=C(CCNNC(=O)c1ccncc1)NCc1ccccc1` belongs -2.19% (inactive); to `Oc1cc(O)c2c(c1)O[C@H](c1ccc(O)c(O)c1)[C@H](O)C2`, 2.41% (inactive).
To `c1cnc(N2CCN(Cc3ccc4c(c3)OCO4)CC2)nc1` belongs -4.37% (inactive).
As to `CCCOc1ccccc1-c1nc2n[nH]nc2c(=O)[nH]1`, the “activity change, negative = inhibition” value was 0.105% (inactive).
To `CC(C)NCC(O)COc1ccc(COCCOC(C)C)cc1` (stereo not drawn) belongs -3.29% (inactive); to `C[C@]12CC[C@@H]3c4ccc(O)cc4CC[C@H]3[C@@H]1CCC2=O`, 0.518% (inactive); to `CN(C)C(=O)Oc1cccc([N+](C)(C)C)c1`, 1.8% (inactive).
For the compound `NCCc1ccc(O)c(O)c1`, the “activity change, negative = inhibition” value is 1.88% (inactive).
Regarding `COCC(=O)O[C@]1(CCN(C)CCCc2nc3ccccc3[nH]2)CCc2cc(F)ccc2[C@@H]1C(C)C`, the “activity change, negative = inhibition” value is -8.46% (inactive).
